Several values for one entry are separate records, joined by “and”; a condition that tells them apart may be missing. Equal values may be shown once. Hit rate of the full screen: of about 5,500 compounds, about 2,000 (36%) were called active. Not shown: some 18% with an inconclusive outcome. Rule as the data show it: active = normalized growth mostly below about 0.91 (no sharp cut-off); inconclusive = no clear call, values can overlap the other calls; inactive = mostly above about 0.92. The list shows a part of the results.
Assay: chemical genetic growth profiling, strain panel (AID 1159580);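 also: tested at 20 µM; growth read once vehicle control cultures reached saturation at 30 °C; 1 = growth at the plate median or of vehicle wells; lower values mean less growth of the strain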
Conditions: S. cerevisiae deletion strains, growth OD

Measured: normalized growth

CCCn1c(=O)c2[nH]c(C3CCCC3)nc2n(CCC)c1=O
inactive: locus YAL013W, strain DEP1, active compounds read low 0.992 | locus YAL021C, strain ccr4, active compounds read low 1.01 | locus YAL026C, strain drs2, active compounds read low 0.984 | locus YAL030W, strain snc1, active compounds read low 0.973 | locus YAL040C, strain CLN3, active compounds read low 0.995 | locus YBL061C, strain skt5, active compounds read low 0.989 | locus YBR009C, strain hhf1, active compounds read low 0.969 | locus YBR021W, strain FUR4, active compounds read low 1.01 | locus YBR023C, strain chs3, active compounds read low 0.986 | locus YBR171W, strain sec66, active compounds read low 0.976 | locus YBR229C, strain ROT2, active compounds read low 0.992 | locus YBR231C, strain swc5, active compounds read low 0.984 | locus YBR279W, strain paf1, active compounds read low 1 | locus YCL011C, strain gbp2, active compounds read low 0.986 | locus YCL016C, strain dcc1, active compounds read low 0.98 | locus YCL029C, strain bik1, active compounds read low 0.959 | locus YCL061C, strain MRC1 (second series), active compounds read low 0.999 | locus YCL061C, strain MRC1, active compounds read low 0.977 | locus YCL069W, strain vba3, active compounds read low 0.98 | locus YCR088W, strain abp1, active compounds read low 0.983 | locus YDL005C, strain med2, active compounds read low 0.992 | locus YDL035C, strain GPR1, active compounds read low 0.981 | locus YDL040C, strain nat1, active compounds read low 0.984 | locus YDL074C, strain BRE1, active compounds read low 0.973 | locus YDL101C, strain DUN1, active compounds read low 0.992 | locus YDL134C, strain PPH21, active compounds read low 0.993 | locus YDL185W, strain tfp1, active compounds read low 0.926 | locus YDL192W, strain arf1, active compounds read low 0.977 | locus YDR001C, strain nth1, active compounds read low 0.986 | locus YDR069C, strain doa4, active compounds read low 0.976 | locus YDR101C, strain arx1, active compounds read low 0.976 | locus YDR137W, strain rgp1, active compounds read low 0.954 | locus YDR150W, strain NUM1, active compounds read low 0.968 | locus YDR159W, strain sac3, active compounds read low 0.968 | locus YDR162C, strain NBP2, active compounds read low 0.998 | locus YDR195W, strain ref2 0.947 | locus YDR297W, strain sur2, active compounds read low 0.99 | locus YDR318W, strain mcm21, active compounds read low 0.964 | locus YDR334W, strain swr1, active compounds read low 0.988 | locus YDR335W, strain msn5, active compounds read low 0.987 | locus YDR363W, strain ESC2, active compounds read low 1.01 | locus YDR388W, active compounds read low 0.96 | locus YDR392W, strain spt3, active compounds read low 0.839 | locus YDR502C, strain sam2, active compounds read low 0.98 | locus YEL003W, strain gim4, active compounds read low 0.985 | locus YEL037C, strain rad23, active compounds read low 0.991 | locus YEL061C, strain CIN8 (second series), active compounds read low 0.987 | locus YEL061C, strain CIN8, active compounds read low 0.994 | locus YER002W, strain NOP16, active compounds read low 1.01 | locus YER015W, strain faa2, active compounds read low 1 | locus YER016W, strain bim1, active compounds read low 0.98 | locus YER110C, active compounds read low 0.949 | locus YER111C, strain swi4, active compounds read low 0.993 | locus YER155C, strain BEM2 (second series), active compounds read low 0.921 | locus YER155C, strain BEM2, active compounds read low 0.995 | locus YER167W, strain BCK2, active compounds read low 0.971 | locus YFR010W, strain ubp6, active compounds read low 0.992 | locus YGL078C, strain dbp3, active compounds read low 0.967 | locus YGL086W, strain mad1, active compounds read low 0.98 | locus YGL167C, strain pmr1, active compounds read low 0.982 | locus YGL173C, strain kem1, active compounds read low 0.983 | locus YGL227W, strain vid30, active compounds read low 0.98 | locus YGL240W, strain doc1, active compounds read low 0.989 | locus YGL248W, strain PDE1, active compounds read low 0.995 | locus YGL253W, strain hxk2, active compounds read low 0.992 | locus YGR078C, strain PAC10, active compounds read low 0.985 and 0.986 | locus YGR135W, strain pre9, active compounds read low 1 | locus YGR229C, strain SMI1, active compounds read low 0.996 and 0.953 | locus YGR252W, strain gcn5, active compounds read low 0.926 | locus YHR013C, strain ard1, active compounds read low 0.928 | locus YHR027C, strain rpn1, active compounds read low 0.988 | locus YHR030C, strain SLT2, active compounds read low 0.984 | locus YHR079C, strain IRE1 (second series), active compounds read low 0.975 | locus YHR094C, strain hxt1, active compounds read low 0.963 | locus YHR129C, strain ARP1, active compounds read low 0.985 | locus YHR142W, strain chs7, active compounds read low 0.988 | locus YHR200W, strain rpn10, active compounds read low 0.963 | locus YIL066C, strain RNR3, active compounds read low 0.972 | locus YIL073C, strain SPO22, active compounds read low 0.914 | locus YIL125W, strain kgd1, active compounds read low 0.985 | locus YIR030C, strain dcg1, active compounds read low 0.977 | locus YJL092W, strain hpr5, active compounds read low 1 | locus YJL095W, strain BCK1 (second series), active compounds read low 0.981 | locus YJL095W, strain BCK1, active compounds read low 0.996 | locus YJL115W, strain asf1, active compounds read low 0.994 | locus YJL129C, strain trk1, active compounds read low 0.943 | locus YJL134W, strain LCB3, active compounds read low 0.979 | locus YJL154C, strain vps35, active compounds read low 0.979 | locus YJL164C, strain tpk1, active compounds read low 0.988 | locus YJL166W, strain qcr8, active compounds read low 0.988 | locus YJL168C, strain set2, active compounds read low 0.971 | locus YJL187C, strain SWE1 (second series), active compounds read low 0.982 | locus YJL187C, strain SWE1, active compounds read low 0.995

Reference: PubChem BioAssay AID1159580 (chemical genetic matrix, 2015)
